Where “and” joins values, the source holds several entries; their conditions need not be identical. Equal values may be shown once. About 79,000 compounds went through this panel and 15% of them were active in at least one assay; those are over-represented in the sample as a whole. Unmarked numbers belong to inactive results. Calls of active or inactive are those of the source. No stated cut-off is given here; in the data, active means growth inhibition above about 70%; inactive means the rest.
Assay: NCI Yeast Anticancer Drug Screen. Data for the sgs1 mgt1 strain (AID 161);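 further: 0% = growth of cultures given vehicle only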
Conditions: S. cerevisiae sgs1 mgt1 strain, hits give high values
Experimental: Growth inhibition of yeast strains with defined genetic alterations is measured as a screen for potential anti-cancer activity. Selected strains with alterations in DNA damage repair or cell cycle control were exposed to compounds and growth inhibition was measured relative to vehicle treated controls. The strain used in this assay is sgs1 mgt1

[1] = at 5.0 µM (retest, dose inferred, filed as 0.5)
[2] = at 50.0 µM (retest, dose inferred, filed as 5.0)

Compound	growth inhibition [1]	growth inhibition [2]	growth inhibition (at 50.0 µM)
O=C1CC(=O)c2ccccc21	3%	12%	59.7%
CCCCC(CC)C(=O)[O][Sn]([CH2]CCC)([CH2]CCC)[O]C(=O)C(CC)CCCC (configuration not stated)	2%	95% (active)	89.4% (active)
NC1CCCCC1N.Nc1c(N=Nc2ccc(-c3ccc(N=Nc4cc(S(=O)(=O)[O-])c5ccccc5c4N)cc3)cc2)cc(S(=O)(=O)[O-])c2ccccc12.[OH3+].[OH3+].[Pt+4]	38%	89% (active)	84.9% (active)
Cc1ccc(NC(=O)/C(CC2N=c3c(ccc4c(O)c5ccccc5c(O)c34)=NC2O)=N/NC(C)(C)C)cc1 (configuration not stated)	-7%	2%	-0.2%
Cc1ccc([N+]2=NC(c3ccccc3)=NN(c3ccccc3)C2)cc1	10%	12%	95.3% (active)
Clc1ccc2c(c1)N(CCCN1CCCC13CCCCC3)c1ccccc1S2	-11%	43%	-25.4%
O=C1C=C(Cl)C(=O)C(c2ccc(Cl)cc2)=C1	17%	95% (active)	93.5% (active)
C[C@]12CC[C@H](O)CC1=CC[C@@H]1C2CC[C@]2(C)C(=O)NC(=O)CC12 (some centres not stated)	33%	94% (active)	91.8% (active)
O=C(CC(=O)n1nc(-c2ccccc2)c(N=Nc2ccc(Cl)cc2)c1-c1ccccc1)Nc1cccc(Cl)c1	0%	2%	73.7% (active)
COC1=C(OC)C(=O)C(Sc2ccc3ccccc3c2)=CC1=O	5%	80% (active)	91.8% (active)
CCN(CC)CCNc1ccc([N+](=O)[O-])c2nc3ccccc3c(N)c12	-4%	6%	82.1% (active)
CN(C)CCNc1ccc2ncnc3c2c1C(=O)c1ccccc1-3	-21%	56%	77.4% (active)
CN(C)CCOC1(Cc2ccc(F)cc2)CCC(C(C)(C)C)CC1 (configuration not stated)	-1% and -5%	75% (active) and 83% (active)	92.8% (active) and 99.1% (active)
CCCCCCCCCCCC1=NCCO1	-12%	47%	87.6% (active)

— PubChem BioAssay (NCI)
